Compounds with a hit are over-represented: about 5.9% of the library has one in this group of screens.
GLP1R cytotox = qHTS of GLP-1 Receptor Inverse Agonists: Cytotox Screen | AID 624418, 2012 | Potency, µM (titrated, usually from 38.3 µM), most hits filed as inhibitors | HEK293 cAMP-luciferase reporter cells, luminescence, 24 h | 410,000 tested, 0.13% active;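 also: loss of luciferase light is scored as toxicity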
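Cells in DMEM/10% Nu serum/1% pen-strep, 1536-well format. Pre-incubated 12 h, dosed with 23 nL compound, incubated a further 24 h. Luciferase detection, 12 min at room temp, luminescence.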
GLP-1R agonist = qHTS of GLP-1 Receptor Agonists; AID 624172, 2012; Glucagon-like peptide 1 receptor (Homo sapiens), P43220; HEK293 GLP-1R CRE-luciferase, luminescence, 4-6 h; cells express a hypersensitive GLP-1R form; Potency, µM (top dose mostly 45.6 µM), hits mostly activators; 380,000 tested, 0.007% active
VP16 counter = VP16 counterscreen qHTS for inhibitors of ROR gamma transcriptional activity; Drosophila S2 Gal4-VP16 UAS-luciferase, luminescence, 20 h; AID 2546, 2010; 310,000 tested, 3.5% active; Potency, µM (doses to about 53.6 µM), usual class: inhibitors;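 also: Gal4-VP16 expression switched on by copper sulfate through the metallothionein promoter; nearly all actives have a fitted effect of over 50% in size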
RORg inh = qHTS for inhibitors of ROR gamma transcriptional activity; Nuclear receptor ROR-gamma (Mus musculus), P51450; 310,000 tested, 5.4% active; Potency, µM (series often up to 53.6 µM), usual class: inhibitors; Drosophila S2 Gal4-RORgamma UAS-luciferase reporter, 20 h; also: nearly all actives have a fitted effect of over 60% in size
Target sequence (P51450 whole entry, looked up, the tested form may be a part): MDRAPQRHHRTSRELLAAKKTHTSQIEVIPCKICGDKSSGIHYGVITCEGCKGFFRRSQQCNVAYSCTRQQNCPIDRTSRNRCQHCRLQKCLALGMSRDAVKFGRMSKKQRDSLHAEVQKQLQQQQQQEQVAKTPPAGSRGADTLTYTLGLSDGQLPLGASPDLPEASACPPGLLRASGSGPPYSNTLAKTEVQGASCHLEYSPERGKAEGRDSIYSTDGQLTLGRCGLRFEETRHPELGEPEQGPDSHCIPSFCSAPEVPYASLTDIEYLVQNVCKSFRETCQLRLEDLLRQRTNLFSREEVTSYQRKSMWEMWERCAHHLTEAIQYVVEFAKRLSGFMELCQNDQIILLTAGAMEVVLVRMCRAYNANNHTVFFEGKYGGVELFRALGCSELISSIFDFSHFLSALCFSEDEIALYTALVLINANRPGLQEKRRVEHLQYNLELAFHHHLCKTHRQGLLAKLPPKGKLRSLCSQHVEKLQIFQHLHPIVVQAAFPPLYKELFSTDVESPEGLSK
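Schneider cells (Drosophila), stable Gal4 DBD–ROR gamma + UAS-luc; 1 hr cmpd preincubation; Cu2+ induction 700 uM final; 20 hr ambient; luminescence.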
GLP1R inv ag = qHTS of GLP-1 Receptor Inverse Agonists (Inhibition Mode); AID 624417, 2012; HEK293 GLP-1R CRE-luciferase, luminescence, 24 h; GLP-1R form is constitutively active; 410,000 tested, 1.6% active; Glucagon-like peptide 1 receptor (Homo sapiens), P43220; Potency, µM (top dose mostly 38.3 µM), most hits filed as inhibitors; also: nearly all actives have a fitted effect of over 55% in size
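Seeding at 200 cells/uL, 12 h culture, 24 hr compound treatment, then luciferase reagent and a luminescence read; cells are HEK293 stably expressing a constitutively active GLP-1R plus cAMP-responsive luciferase.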
Of the large screens only hits and unclear results are named; the others gave an inactive call; ! = a repeat was not active. Calls follow the shape of the dose curve; as a rule, active = well fitted curve in the direction sought with a large enough effect; inconclusive = small, poorly fitted or top-dose-only effect, or another doubt; inactive = no such curve, though single readings can be large; an effect the other way counts as inactive or inconclusive.

Cc1cccc(-n2ccnc2SCC(=O)N2CCCc3ccccc32)c1C	GLP1R inv ag 11µM
NC(N)=NCCC[C@H](N)C(=O)N1CCC[C@H]1C(=O)N1CCC[C@H]1C(=O)NCC(=O)N[C@@H](Cc1ccccc1)C(=O)N[C@@H](CO)C(=O)N1CCC[C@H]1C(=O)N[C@@H](Cc1ccccc1)C(=O)O	none (no result: GLP1R cytotox, GLP-1R agonist, GLP1R inv ag)
Cc1nn(-c2ccccc2)c(Cl)c1/C=N/Nc1nc2ccccc2[nH]1	VP16 counter inconclusive, RORg inh inconclusive
COc1ccccc1NC(=O)CSC1=Nc2ccccc2N=C(c2ccc(F)cc2)C1	none (no result: VP16 counter, RORg inh)
c1ccc(OCCn2cnc3ccccc32)cc1	none
COc1ccccc1NS(=O)(=O)c1ccc(NN=C2CCCC2)c([N+](=O)[O-])c1	VP16 counter 18µM, RORg inh inconclusive
COc1ccc(C(=O)NCCn2cc(SCC(=O)NCc3ccco3)c3ccccc32)cc1	RORg inh 10µM, GLP1R inv ag inconclusive
COc1ccccc1NC(=O)NCc1ccco1	none
CC(=O)OC[C@@H]1O[C@H](CCO/N=C\[C@@H](C)[C@H](OCc2ccccc2)C(C)C)C=C[C@@H]1OC(C)=O	none (no result: GLP1R cytotox, GLP-1R agonist, GLP1R inv ag)
C=CCn1c(P(=O)(O)c2ccccc2)nc2ccccc21	none
COc1ccc(C2NN=C(c3ccc(C)cc3)S2)cc1 (configuration not stated)	VP16 counter 7.1µM, RORg inh inconclusive
O=c1c2cn[nH]c2[nH]c(=S)n1-c1ccccc1Cl	RORg inh 10µM
Cc1cccc(N(C)C(CNS(=O)(=O)c2ccccc2)c2ccccc2)c1 (configuration not stated)	GLP1R inv ag 10µM (no result: GLP-1R agonist, VP16 counter, RORg inh)
COc1ccc(C)cc1Nc1n[n+](-c2ccccc2)c(-c2c(OC)ccc3ccccc23)s1	GLP1R cytotox inconclusive, GLP1R inv ag inconclusive (no result: VP16 counter, RORg inh)
CCC1CN(C(=O)N2CCC(C(=O)NCCC3=CCCCC3)CC2)c2cc(C)ccc2O1 (configuration not stated)	none (no result: GLP-1R agonist, VP16 counter, RORg inh)
CCOc1ccc(S(=O)(=O)N(CC)CC)cc1NS(=O)(=O)c1ccc(F)c(F)c1F	GLP1R inv ag inconclusive
O=C(CCS(=O)(=O)c1ccccc1)Nc1ccc(-c2nc3ccccc3s2)cc1	VP16 counter 5.62µM, RORg inh inconclusive
Cc1cc(C(=O)CSc2nnc(-c3ccccc3)n2-c2ccccc2)c(C)n1-c1ncn[nH]1	none
Cc1ccc(NC(=O)CN2C(=O)NC3(CCCCCC3)C2=O)cc1Cl	GLP1R cytotox inconclusive, GLP1R inv ag inconclusive (no result: VP16 counter, RORg inh)
Cc1cc(C(=O)CSc2ncnc3ccccc23)c(C)n1C1CC1	none (no result: VP16 counter, RORg inh)
CNc1ccc(Br)cc(C(=O)/C=C/c2cc(OC)ccc2OC)c1=O	GLP1R cytotox inconclusive, GLP1R inv ag inconclusive
O=C(Nc1nnc(-c2ccc(Cl)cc2)o1)c1nc2ccccc2s1	VP16 counter 4.5µM, RORg inh 4.5µM
CCCCn1c(-c2sccc2C)n[nH]c1=S	GLP1R cytotox inconclusive, VP16 counter 11µM, RORg inh 5µM, GLP1R inv ag inconclusive
CC(C)CCn1cnc2c(oc3nc4c(cc32)CCCC4)c1=O	VP16 counter inconclusive, RORg inh 10µM, GLP1R inv ag 8.91µM
CCOC(=O)c1c(C)cc(O)c(C=O)c1O	VP16 counter inconclusive, RORg inh 11µM (no result: GLP1R cytotox, GLP-1R agonist, GLP1R inv ag)
S=C(Nc1ccccc1)Nc1ccc(OCc2ccccc2)cc1	GLP1R cytotox inconclusive, RORg inh 11µM
O=C(N/N=C/c1cn(-c2ccccc2)nc1-c1cccs1)c1ccccc1F	GLP1R cytotox inconclusive, VP16 counter 6.3µM, RORg inh 5µM
O=C1[C@H]2[C@H]3[C@H](O)[C@H](O)C/C(=N/OC[C@@H](O)COCc4ccco4)[C@@H]3CC[C@@H]2C(=O)N1Cc1ccc2c(c1)OCO2	none (no result: GLP1R cytotox, GLP-1R agonist, GLP1R inv ag)
Cc1ccc(-c2nc(-c3ccccn3)no2)cc1[N+](=O)[O-]	VP16 counter 6.3µM, RORg inh 10µM, GLP1R inv ag inconclusive
Cc1ccc(NC(=S)NC(=O)/C=C/c2ccco2)c(O)c1	VP16 counter inconclusive, RORg inh 8.9µM
COc1cccc(O)c1CN1CCC(C(=O)Nc2ccc(-c3cccc(C)c3)cc2)CC1	GLP1R cytotox inconclusive, VP16 counter 14.1µM, RORg inh 10µM, GLP1R inv ag inconclusive
CCCCn1c(-c2c(Cl)c(C)nn2C)n[nH]c1=S	RORg inh 2.2µM
COC(=O)[C@H](Cc1ccccc1)NC(=O)O[C@@H]1Cc2cc(OC)ccc2O[C@H]1c1cccc(OC)c1	none (no result: GLP1R cytotox, GLP-1R agonist, GLP1R inv ag)
Cc1cccc2cc3c(NC(=O)c4ccccn4)nn(C)c3nc12	VP16 counter 4µM, RORg inh 2µM
CC1CCCN(S(=O)(=O)c2ccc(C(=O)Nc3nnc(-c4ccco4)o3)cc2)C1 (configuration not stated)	VP16 counter 0.5µM, RORg inh 1.1µM
COc1ccc(C2CC(c3ccccc3)Oc3cc(OC)ccc32)cc1 (configuration not stated)	none (no result: GLP1R cytotox, GLP-1R agonist, GLP1R inv ag)
O=C(Nc1cccc(-c2cccc(Cl)c2)c1)C1CCN(Cc2nccs2)CC1	GLP1R inv ag inconclusive (no result: VP16 counter, RORg inh)
O=C(Nc1nccs1)c1ccc(Cl)c([N+](=O)[O-])c1	VP16 counter 4.5µM, RORg inh 6.3µM
O=C(Cc1ccc(Cl)c(Cl)c1)Nc1ccccc1N1CCCC1	GLP1R inv ag 10µM
Cc1cccc(N2CCN(C(=O)CCCSc3nc4ccccc4[nH]3)CC2)c1C	VP16 counter 22µM, RORg inh inconclusive
COc1ccccc1CN1COc2ccc3c(C)cc(=O)oc3c2C1	none (no result: VP16 counter, RORg inh)
CCS(=O)(=O)N1CCN(C(=O)COc2ccc(-c3ccccc3)cc2)CC1	none
COC(=O)[C@@H]1C[C@H]1[C@@H](NC(=O)c1cc(C)nn1C)c1ccccc1	none (no result: GLP1R cytotox, GLP-1R agonist, GLP1R inv ag)
O=C(c1ccc2c(c1)OCO2)N1CCc2ccccc21	VP16 counter inconclusive, GLP1R inv ag inconclusive
CC(C)[C@@H](CO)NC(=O)c1ccc2c3n(nc2c1)-c1ccccc1CO3	VP16 counter inconclusive, RORg inh inconclusive, GLP1R inv ag inconclusive
COc1ccc(NC(=O)Cn2cnc3ccc(S(=O)(=O)N4CCC(C)CC4)cc3c2=O)cc1OC	none (no result: VP16 counter, RORg inh)
O=C(CCN1CCCCC1)c1ccc2c(c1)OCCO2	VP16 counter 7.9µM, RORg inh 11µM
Cn1c(SCC(=O)NNC(=S)Nc2ccccc2)nnc1-c1ccccc1	VP16 counter 1.4µM, RORg inh 0.89µM
COc1ccc(-n2ccnc(NCc3cccs3)c2=O)cc1	none (no result: GLP-1R agonist, VP16 counter, RORg inh)
CC(C)NC(=O)c1onc(CSc2ccc(C(C)C)cc2)c1C(=O)O	VP16 counter 20µM, RORg inh inconclusive, GLP1R inv ag inconclusive
CCC(=O)N1CCc2cc(S(=O)(=O)NC(Cc3ccccc3)C(=O)Nc3cccc(OC)c3)ccc21 (configuration not stated)	none (no result: GLP-1R agonist, VP16 counter, RORg inh)
COc1ccc(CCNC(=O)C(C)n2c(=O)cc(-c3ccccc3)c3c(C)nn(C)c32)cc1OC (configuration not stated)	none (no result: GLP-1R agonist, VP16 counter, RORg inh)
CCN(C(=O)Nc1cn(CC(C)C)c(=O)c2ccccc12)c1cc(C)ccc1C	GLP1R inv ag inconclusive (no result: VP16 counter, RORg inh)

Compound activity from PubChem BioAssay.
